Experimental data published in the supplement of paper PMC10981050.
Where “and” joins values, the source holds several entries; their conditions need not be identical. Equal values may be shown once. Where a name gives a salt, the structure may show the parent alone.

How the values were obtained:
Assay in all cases: cell viability relative to vehicle control; higher = less cytotoxic
Details in all cases: 10 µM
K562 = test system: K562
Method in brief: (§1)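 Mutant clones made by CRISPR editing and their isogenic wild-type counterparts, from four leukaemia lines, were exposed to a single 10 µM dose of each library compound for 48 h. The supernatant was then removed and CellTiter-Glo luminescence was read. Viability was reported as percent of the on-plate vehicle control.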

MARIMO = test system: MARIMO
Method in brief: as §1

MOLM14 = test system: MOLM14
Method in brief: as §1

OCI-AML2 = test system: OCI-AML2
Method in brief: as §1

SMILES | cell viability (K562; SRSF2 genotype: SRSF2 P95H/wt) | cell viability (K562; SRSF2 genotype: SRSF2 wt/wt) [%] | cell viability (MARIMO; SRSF2 genotype: SRSF2 P95H/wt) [%] | cell viability (MARIMO; SRSF2 genotype: SRSF2 wt/wt) [%] | cell viability (MOLM14; SRSF2 genotype: SRSF2 P95H/wt) [%] | cell viability (MOLM14; SRSF2 genotype: SRSF2 wt/wt) [%] | cell viability (OCI-AML2; SRSF2 genotype: P95H/wt) [%] | cell viability (OCI-AML2; SRSF2 genotype: wt/wt) [%]
CN(C)CCOc1ccc(/C(=C(/CCCl)c2ccccc2)c2ccccc2)cc1 [Toremifene Citrate (Fareston, Acapodene)] | 64.7% and 56.1% | 71.9 | 53.7 | 65.5 | 56 | 55.7 | 60 | 51.7
CC[C@@H](CO)NCCN[C@@H](CC)CO [Ethambutol HCl] | 99.5% and 99.3% | 98.7 | 99.4 | 112 | 100 | 102 | 104 | 107
Nc1ccc(Oc2ccc(-c3ccc(Oc4ccc(N)cc4)cc3)cc2)cc1 [4,4prime-Bis(4-aminophenoxy)biphenyl] | 103% and 98.3% | 110 | 96.9 | 101 | 100 | 102 | 96 | 112
COc1ccc(C(=O)O)c(O)c1 [4-Methoxysalicylic acid] | 104% and 95.4% | 107 | 98.6 | 99.3 | 98.1 | 106 | 101 | 106
O=c1ccc2cc(O)ccc2o1 [6-Hydroxycoumarin] | 99.5% and 104% | 102 | 99 | 90.9 | 104 | 101 | 97.9 | 99
NCCCCCNCC12CC3CC(CC(C3)C1)C2 [IEM 1754 dihydrobroMide] | 102% and 104% | 95 | 104 | 105 | 103 | 102 | 91.4 | 100
O=c1[nH]c(=O)n([C@H]2C[C@H](O)[C@@H](CO)O2)cc1F [Floxuridine] | 54.2% and 46.3% | 30.1 | 86.5 | 96.5 | 48 | 14.9 | 30.9 | 48.8
OCC(CO)N[C@H]1C[C@](O)(CO)[C@@H](O)[C@H](O)[C@H]1O [Voglibose] | 96.2% and 91.4% | 96.6 | 98.1 | 104 | 99.7 | 97.5 | 92.3 | 109
NCc1c[nH]c(=S)n1[C@@H]1CCc2c(F)cc(F)cc2C1 [(R)-Nepicastat HCl] | 101% and 97% | 102 | 94.9 | 110 | 97.2 | 101 | 104 | 103
O=C[C@H](O)[C@H]1OC(=O)[C@@H](O)[C@H]1O [D-Glucurone] | 90.4% and 88.2% | 86.3 | 84.2 | 95.1 | 88.8 | 88.3 | 88.8 | 94.2
N#C[C@@H]1CCCN1C(=O)CNC12CC3CC(CC(O)(C3)C1)C2 [Vildagliptin (LAF-237)] | 87.8% and 87.2% | 84.8 | 81.8 | 88.6 | 83.9 | 89 | 88.8 | 87.7
CC1=C(C(=O)Nc2cc3cn[nH]c3cc2F)C(c2ccc(C(F)(F)F)cc2)CC(=O)N1 (centres undefined) | 99.9% and 96.7% | 95.3 | 89.1 | 98.6 | 36.8 | 91.7 | 23.6 | 42.9
CCCCCCC1CCC(=O)O1 (centres undefined) | 96.5% and 97.2% | 97.8 | 97.3 | 101 | 103 | 102 | 96.3 | 106
O=C(Nc1cccc2c(=O)cc(-c3nnn[nH]3)oc12)c1ccc(OCCCCc2ccccc2)cc1 [Pranlukast] | 103% | 104 | 106 | 114 | 101 | 104 | 105 | 113
Cc1ncc([N+](=O)[O-])n1CC(O)CCl (centres undefined) [Ornidazole] | 96.6% and 100% | 94.7 | 102 | 104 | 91.9 | 105 | 103 | 106
COc1c(O)c(C)cc2c1C(=O)c1c(O)cccc1C2=O [Obtusifolin] | 103% and 105% | 107 | 109 | 105 | 111 | 105 | 98.6 | 92.6
COC(=O)C1=COC(OC2OC(CO)C(O)C(O)C2O)C2C(CO)=CC(O)C12 (centres undefined) | 105% and 104% | 109 | 105 | 93.2 | 105 | 107 | 98.6 | 98.7
Oc1c(F)cc(-c2cnccc2-c2ccc(N3CCOCC3)cc2)cc1F | 101% and 106% | 105 | 97.5 | 92.6 | 75.5 | 104 | 120 | 103
COC(=O)C1=CO[C@@H](O[C@@H]2O[C@H](CO)[C@@H](O)[C@H](O)[C@H]2O)[C@@H]2[C@H](C)O[C@@H](O)C[C@H]12 [Morroniside] | 93.4% and 87.6% | 93 | 85.3 | 97.1 | 88.1 | 89.3 | 88.8 | 106
O=C(O)c1cn(-c2ccc(F)cc2)c2cc(N3CCNCC3)c(F)cc2c1=O [Sarafloxacin HCl] | 99.7% and 102% | 90.9 | 97.8 | 102 | 103 | 99.5 | 102 | 102
CC1(C)S[C@@H]2[C@H](NC(=O)[C@H](N)c3ccccc3)C(=O)N2[C@H]1C(=O)O [Ampicillin sodium] | 99% and 108% | 102 | 109 | 109 | 102 | 107 | 109 | 95.7
O=C(NC[C@H]1CN(c2ccc(N3CCOCC3=O)cc2)C(=O)O1)c1ccc(Cl)s1 [Rivaroxaban (Xarelto)] | 87.3% and 85.4% | 92.3 | 92.5 | 91.3 | 96.8 | 97.1 | 90.8 | 85.8

SMILES | cell viability (K562; SRSF2 genotype: SRSF2 P95H/wt) | cell viability (K562; SRSF2 genotype: SRSF2 wt/wt) [%] | cell viability (MARIMO; SRSF2 genotype: SRSF2 P95H/wt) [%] | cell viability (MARIMO; SRSF2 genotype: SRSF2 wt/wt) [%] | cell viability (MOLM14; SRSF2 genotype: SRSF2 P95H/wt) [%] | cell viability (MOLM14; SRSF2 genotype: SRSF2 wt/wt) [%] | cell viability (OCI-AML2; SRSF2 genotype: P95H/wt) [%] | cell viability (OCI-AML2; SRSF2 genotype: wt/wt) [%]
C=CC(=O)N1CC(N2CCN(C(=O)CNc3cc(C4(C)CC4)c(Cl)cc3O)CC2)C1 | 93.9% and 95.2% | 97.3 | 88.9 | 102 | 86.1 | 104 | 112 | 108
COc1ccc2cc3[n+](cc2c1O)CCc1cc2c(cc1-3)OCO2 [Berberrubine] | 104% and 100% | 111 | 112 | 98.3 | 109 | 109 | 103 | 99.1
COc1cc(-c2oc3cc(O)cc(O)c3c(=O)c2O[C@@H]2O[C@H](CO[C@@H]3O[C@@H](C)[C@H](O)[C@@H](O)[C@H]3O)[C@@H](O)[C@H](O)[C@H]2O)ccc1O [Narcissoside] | 108% and 102% | 106 | 102 | 103 | 107 | 105 | 103 | 109
COc1cnc(NS(=O)(=O)c2ccc(N)cc2)nc1 [Sulfameter (Bayrena)] | 98.4% and 101% | 98.9 | 106 | 96 | 105 | 102 | 115 | 99
CNC[C@H](O)c1cccc(O)c1 [Phenylephrine hydrochloride] | 103% and 114% | 109 | 104 | 104 | 101 | 109 | 106 | 103
CN(C)CCOc1ccc(-c2nc(-c3ccncc3)c(-c3ccc4c(c3)CC/C4=N\O)[nH]2)cc1 | 1.3% and 2.07% | 0.83 | 11.5 | 4.32 | 30.2 | 49.3 | 6.47 | 15.8
Cc1ccc(S(=O)(=O)NC(=O)NN2CC3CCCC3C2)cc1 (centres undefined) [Gliclazide (Diamicron)] | 95.8% and 105% | 109 | 106 | 111 | 103 | 106 | 113 | 101
COc1cc(O)c(C(=O)c2ccccc2)cc1S(=O)(=O)O [Sulisobenzone] | 99.1% and 89.9% | 94.3 | 95.4 | 104 | 97.8 | 101 | 88.7 | 104
CC(C)CC(CC(=O)NO)C(=O)N[C@@H](Cc1ccc2ccccc2c1)C(=O)N[C@@H](C)C(=O)NCCN (some centres undefined) | 105% | 110 | 112 | 109 | 99.1 | 104 | 110 | 106
COc1ccc2c(c1)c(CC(=O)O)c(C)n2C(=O)c1ccc(Cl)cc1 [Indomethacin (Indocid, Indocin)] | 98.6% and 106% | 105 | 110 | 107 | 106 | 107 | 117 | 114
CCCc1nc2c(C)cc(-c3nc4ccccc4n3C)cc2n1Cc1ccc(-c2ccccc2C(=O)O)cc1 [Telmisartan (Micardis)] | 103% and 107% | 99.5 | 112 | 117 | 110 | 103 | 108 | 128
C=C(C)C1CCC2(C)CCC(=O)C(C)=C2C1 (centres undefined) | 111% and 105% | 112 | 106 | 100 | 112 | 110 | 102 | 101
CC1(C)S[C@@H]2[C@H](NC(=O)C(C(=O)O)c3ccccc3)C(=O)N2[C@H]1C(=O)O (some centres undefined) [Carbenicillin disodium] | 93.2% and 88.7% | 97.2 | 90.3 | 98.8 | 98.6 | 95.4 | 95 | 93
CN[C@@H](C)C(=O)N[C@H]1CN(C(=O)CC(C)C)CC[C@H]2CC[C@@H](C(=O)NC(c3ccccc3)c3ccccc3)N2C1=O | 69.6% and 74.7% | 72.8 | 64.5 | 46.6 | 0.57 | 0.76 | 60.2 | 39.2
COC(=O)CCSCc1ccc(-c2onc(C)c2NC(=O)OC(C)c2ccccc2Cl)cc1 (centres undefined) | 94.7% and 94% | 94.3 | 87.3 | 97.7 | 90 | 94.7 | 82.3 | 100
CNCc1ccc(-c2cc(-c3nc(-c4ccc(S(=O)(=O)C(C)C)cc4)cnc3N)on2)cc1 | 3.16% and 2.89% | 1.89 | 0.36 | 0.32 | 0.28 | 0.34 | 0.39 | 0.9
O=C(NCCCNc1nc(Nc2cccc(NC(=O)N3CCCC3)c2)ncc1I)c1cccs1 | 62.4% and 86.2% | 74.4 | 56.6 | 56.7 | 11.1 | 6.15 | 12.4 | 20.6
C=CCc1cc(OC)c(OC)c(OC)c1 [Elemicin] | 106% and 105% | 113 | 111 | 104 | 105 | 109 | 109 | 123
C[C@@H](Oc1cc(-c2cnn(C3CCNCC3)c2)cnc1N)c1c(Cl)ccc(F)c1Cl | 1.39% and 1.02% | 1.8 | 23.6 | 16.2 | 0.46 | 0.63 | 0.4 | 1.89
CC1=C(CC[C@@H](C)CO[C@@H]2O[C@H](CO)[C@@H](O)[C@H](O)[C@H]2O)O[C@H]2C[C@H]3[C@@H]4CC=C5C[C@@H](O[C@@H]6O[C@H](CO)[C@@H](O[C@@H]7O[C@@H](C)[C@H](O)[C@@H](O)[C@H]7O)[C@H](O)[C@H]6O[C@@H]6O[C@@H](C)[C@H](O)[C@@H](O)[C@H]6O)CC[C@]5(C)[C@H]4CC[C@]3(C)[C@@H]12 [Pseudoprotodioscin] | 107% and 104% | 110 | 99.3 | 104 | 96.2 | 101 | 110 | 105
C[C@]12CC[C@@H]3c4ccc(O)cc4CC[C@H]3[C@@H]1C[C@@H](O)[C@@H]2O [Estriol] | 104% and 92.3% | 87.9 | 86.4 | 99.5 | 101 | 99.9 | 91 | 101
